An excerpt weighted towards active compounds, which were near 0.52% of everything screened.
Sa growth 42C – S. aureus growth inhibition at 42 and 30 °C, primary screen, LtaS inhibitor project, RN4220, two temperatures | OD600, 20 h, 42 °C; hits give low values | relative growth, % (no concentration beside the values) | 0.53% of 170,000 active | AID 720641, 2013;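 active means relative growth at most 50% at the other temperature and 20+ points below 30 °C, or under 10% at both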
Sa helicase inh – inhibitors of S. aureus replicative helicase, primary screen, biochemical, fluorescence unwinding readout | AID 485395, 2010 | purified S. aureus helicase, fluorescence unwinding assay | 0.05% of 120,000 active | replicative DNA helicase (DnaC/DnaB), Staphylococcus aureus | inhibition, % (no concentration beside the values); in the data active means inhibition above about 25%, passing the limit was not always enough
Numbers stand for hits; – = inactive; · = no result shown; ! = repeats disagree.

SMILES	Sa growth 42C	Sa helicase inh
O=C(NCCN1CCOCC1)Nc1c[nH]c2ccccc2c1=O	–	–
CCc1oc2ccccc2c1C(=O)c1cc(Br)c(O)c(Br)c1	4.4!	·
Oc1ccc(Br)cc1C1CC(c2ccccc2)=NC(c2ccco2)N1 (configuration not stated)	2.5	–
O=C(CCN1CCOCC1)c1ccc(Br)cc1	-0.4	–
CC1CC(C)CN(c2ccc3nncn3n2)C1 (configuration not stated)	–	–
COc1ccc(C(c2c(C)[nH]c3ccccc23)N2CCCC2)cc1 (configuration not stated)	·	–
Cc1ccccc1NS(=O)(=O)C(F)(F)F	–	–
COc1cc(C)c(Cc2cnc(N)nc2N)cc1OC	-0.2	·
O=C(Cn1c(=O)oc2cc(S(=O)(=O)N3CCCC3)ccc21)NCc1ccc(F)cc1	–	·
Nc1nc(-c2ccc3c(c2)CCCC3)cs1	–	–
CCOC(=O)c1c(NC(=O)COC(=O)Cc2cn3ccsc3n2)sc(C)c1Cc1ccc2c(c1)OCO2	–	–
O=C(O)c1nccnc1C(=O)N1CCN(C(c2ccccc2)c2ccccc2)CC1	–	–
CN(Cc1ccccc1)S(=O)(=O)c1ccc2c(c1)n(C)c(=O)c(=O)n2C	–	–
Cc1cccc(NC(=S)NC2CCCC2)c1	–	–
O=C1NC(=O)c2ccc3c4c(ccc1c24)C(=O)N(c1ccccc1)C3=O	5.5	–
O=C(c1ccc2c(c1)N(Cc1ccccc1)C(=O)CS2)N1CCC2(CC1)OCCO2	–	–
O=C(CCCC(=O)c1ccccc1)Nc1ccc2c(c1)CCC2	–	–
COc1ccc(N(Cc2ccccc2)C(=O)c2nc(SC)ncc2Cl)cc1	–	·
CCOc1ccc(C(=O)C(C)Sc2nnnn2-c2ccc(OC)cc2)cc1 (configuration not stated)	–	29
Cc1cc(Nc2ccc(Cl)cc2C)nc(-n2nc(C)cc2C)n1	–	·
CC(C)(C)c1cc(C(c2ccccn2)N2CCCC2)cc(C(C)(C)C)c1O (configuration not stated)	–	–
O=S(=O)(c1cc(Cl)ccc1Cl)N1CCCC1	49.0	–
Cc1ccc(C)c(C(=O)N2CCC(c3nc4c(nnn4Cc4ccccc4)c(=O)[nH]3)CC2)c1	3.7	·
Cc1cc(C)cc(OC(=O)CCN2C(=O)c3ccccc3C2=O)c1	-1.1	–
Cc1ccc2c(c1)c1c3n2CCCNC3CCC1 (configuration not stated)	–	–
SMILES	Sa growth 42C	Sa helicase inh
O=S(=O)(c1ccc2c(c1)CCCN2)N1CCCCC1	–	–
CC1Cc2ccccc2N1C(=O)c1ccc2c(c1)nnn2C (configuration not stated)	–	–
COC(=O)c1sc(N2CCCC2)c(C#N)c1-c1cccs1	–	·
Cc1oc2c(c1C(=O)N1CCCCC1)C(=O)c1ccccc1C2=O	–	–
Cc1cc(C(=O)O/N=C(\N)c2cc(C)on2)no1	–	–
CCCCC(=O)Nc1nnc(-c2ccc(Cl)s2)o1	8.8	–
Cc1c(NC(=O)c2ccc(Cl)cc2)cc(C(C)C)c(O)c1S(=O)(=O)c1ccccc1	–	·
CCC1CCc2[nH]c(=S)c(C#N)c(C(F)(F)F)c2C1 (configuration not stated)	8.0	–
CCOC(=O)c1cc(-c2cccs2)nn1CCC#N	–	–
c1ccc(Nc2ncnc3ccccc23)cc1	–	–
Cc1ccc(NC(=O)c2ccc(CNS(=O)(=O)c3ccc4c(c3)C(C)(C)C(=O)N4C)cc2)cc1C	–	·
O=S(=O)(c1cccc2ccccc12)N1CCCCC1	–	–
Cc1cc(C(C)(C)CC(C)(C)C)ccc1OCCOCC[N+](C)(C)Cc1ccccc1	0.9	·
CC(NC(=O)Cn1nnc(-c2cccc(C(F)(F)F)c2)n1)c1ccccc1 (configuration not stated)	–	–
N#C/C(=C\c1ccccc1)c1cccc(Cl)c1	44	·
CCCCN1COc2c(cc(Cl)c3cccnc23)C1	1.0	–
O=S(=O)(c1ccc2ccccc2c1)N1CCN(Cn2[nH]c(-c3cccs3)nc2=S)CC1	–	–
CC12CCC(C(=O)Nc3cccnc3)(OC1=O)C2(C)C (configuration not stated)	–	–
CCOc1cccc(C(=O)Nc2cc(-c3ccc(C)cc3)no2)c1	–	·
O=C(Nc1ccccc1)N1CCCN(c2nccc(C(F)(F)F)n2)CC1	–	–
Cc1nc(-c2ccccn2)nc(SCc2ccccc2)c1Cl	19	·
COc1cc2c(cc1OC)C1(NCC2)C(=O)Nc2ccccc21 (configuration not stated)	–	–
Cc1cccc(NC(=O)c2nc(S(C)(=O)=O)ncc2Cl)c1	1.0	·
COCc1nnc(NC(=O)c2ccc(S(=O)(=O)N(C)C3CCCCC3)cc2)o1	8.5	–
Cc1oc2c(c1C(=O)N1CCC(C)CC1)C(=O)c1ccccc1C2=O	–	–
SMILES	Sa growth 42C	Sa helicase inh
O=C1/C(=C/c2cccnc2)CCCC/C1=C\c1cccnc1	·	–
CCC(=O)Nc1nnc(-c2cccc(OC)c2)o1	0.6	–
Cc1ccc(C)c(-c2nnc(NC(=O)c3ccccc3S(C)(=O)=O)o2)c1	2.0	–
Cc1ccccc1Cn1nnc2c(=O)[nH]c(C3CCN(C(=O)c4ccccc4Cl)CC3)nc21	–	·
O=C(O)/C=C/C(=O)Nc1ccc(SC(F)(F)F)cc1	–	–
CCOc1ccccc1CNC(=O)c1cc(-c2ccc(OC)cc2)nc2ccc(C(C)C)cc12	–	·
Nn1c(Nc2ccc(Cl)cc2)nncc1=O	–	–
Cc1cc(S(=O)(=O)NCC(c2ccco2)S(=O)(=O)c2cccs2)ccc1F (configuration not stated)	–	·
O=C(c1ccccc1)N1CCC(c2nc3c(nnn3Cc3ccccc3)c(=O)[nH]2)CC1	2.9	–
O=C(Nc1ccc(SC(F)(F)F)cc1)n1ccc(C(F)(F)F)n1	4.9	·
Cc1cccc(C)c1-n1nnnc1S(=O)(=O)Cc1ccccc1Cl	–	–
COC(=O)c1sc(S(C)(=O)=O)c(C#N)c1-c1cccs1	0.2	–
Fc1ccc(Nc2nc(-c3ccncc3)nc3ccccc23)cc1	–	–
COC(=O)c1nc2ccccc2n1Cc1ccc(C)cc1	45.3	–
CCc1cc(C(=O)NCc2ccc(F)cc2)no1	–	·
O=c1nccc(NCc2ccco2)[nH]1	–	–
N#CCN(CC#N)C(=O)c1cccs1	–	·
CCCCc1c(C)nc2c(-c3ccc(Cl)cc3)c(C)[nH]n2c1=O	–	·
Cc1nc(-c2ccc3ccccc3c2)cs1	·	–
O=C1OC2(O)c3ccccc3C(=O)N2c2ccccc21 (configuration not stated)	–	–
O=C(CSc1ncn[nH]1)CSc1ncn[nH]1	–	–
O=CN1CCN(C(=O)COc2ccc(Br)cc2)CC1	–	–
CC1CCN(CNC(=O)c2cc3ccccc3o2)CC1	–	–
Cc1ccc(C(=O)c2ccc(N3CCOCC3)c(F)c2)cc1	–	–
CCN1/C(=C/c2ccc3cc(C)ccc3[n+]2C)Sc2cc(OC)ccc21	-1.5	–
